Measured values reported in ChEMBL document CHEMBL1961873, “Compounds: GSK PKIS; Assays: Nanosyn kinase panel” (2012).

Key:
[1] = molecular target: Ribosomal protein S6 kinase alpha-6 (Homo sapiens) (UniProt Q9UK32); details: at 1 µM;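 further: each value is a mean inhibition of RSK4 from a GSK PKIS panel screen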
[2] = molecular target: T1, Serine/threonine-protein kinase Sgk1 (Homo sapiens) (UniProt O00141); details: at 0.1 µM
T1 sequence (whole entry): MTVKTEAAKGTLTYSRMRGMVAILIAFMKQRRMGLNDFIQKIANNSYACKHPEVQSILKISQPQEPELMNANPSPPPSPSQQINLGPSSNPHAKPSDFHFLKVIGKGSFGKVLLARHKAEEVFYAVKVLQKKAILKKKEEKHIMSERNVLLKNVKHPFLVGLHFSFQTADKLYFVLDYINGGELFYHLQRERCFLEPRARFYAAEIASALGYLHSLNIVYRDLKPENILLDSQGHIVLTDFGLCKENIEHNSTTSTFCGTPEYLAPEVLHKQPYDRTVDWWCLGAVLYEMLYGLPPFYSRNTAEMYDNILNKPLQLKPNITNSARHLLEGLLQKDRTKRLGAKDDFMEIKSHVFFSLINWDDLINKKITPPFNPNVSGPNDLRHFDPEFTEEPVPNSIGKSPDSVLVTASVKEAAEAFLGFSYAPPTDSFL

[3] = molecular target: T1, Serine/threonine-protein kinase Sgk1 (Homo sapiens); details: at 1 µM
[4] = molecular target: T2, Serine/threonine-protein kinase Sgk2 (Homo sapiens) (UniProt Q9HBY8); details: at 0.1 µM
T2 sequence (whole entry): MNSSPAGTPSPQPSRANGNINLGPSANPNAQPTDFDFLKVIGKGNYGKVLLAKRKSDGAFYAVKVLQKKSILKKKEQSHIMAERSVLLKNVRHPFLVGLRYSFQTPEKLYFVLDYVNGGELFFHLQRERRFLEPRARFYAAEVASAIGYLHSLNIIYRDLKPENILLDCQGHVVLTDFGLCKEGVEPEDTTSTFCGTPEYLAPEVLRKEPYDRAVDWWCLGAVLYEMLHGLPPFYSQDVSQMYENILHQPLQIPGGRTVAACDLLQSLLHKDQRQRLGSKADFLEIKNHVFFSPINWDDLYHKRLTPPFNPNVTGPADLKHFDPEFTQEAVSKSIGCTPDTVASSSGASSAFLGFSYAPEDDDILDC

[5] = molecular target: T2, Serine/threonine-protein kinase Sgk2 (Homo sapiens); details: at 1 µM
[6] = molecular target: T3, Serine/threonine-protein kinase Sgk3 (Homo sapiens) (UniProt Q96BR1); details: at 0.1 µM
T3 sequence (whole entry): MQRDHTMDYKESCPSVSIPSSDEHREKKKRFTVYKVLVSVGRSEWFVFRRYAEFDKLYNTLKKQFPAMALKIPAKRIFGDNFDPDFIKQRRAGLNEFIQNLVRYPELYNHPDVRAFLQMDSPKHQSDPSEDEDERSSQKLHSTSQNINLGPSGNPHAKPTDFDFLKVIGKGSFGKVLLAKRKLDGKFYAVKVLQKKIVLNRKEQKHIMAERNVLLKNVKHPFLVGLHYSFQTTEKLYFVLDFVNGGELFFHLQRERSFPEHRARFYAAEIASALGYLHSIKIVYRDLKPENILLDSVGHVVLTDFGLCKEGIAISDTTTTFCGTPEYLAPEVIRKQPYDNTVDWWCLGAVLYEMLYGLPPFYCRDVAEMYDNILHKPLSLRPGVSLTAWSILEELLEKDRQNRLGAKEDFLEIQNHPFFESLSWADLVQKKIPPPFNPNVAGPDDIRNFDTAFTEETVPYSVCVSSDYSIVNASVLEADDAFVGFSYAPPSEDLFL

[7] = molecular target: T3, Serine/threonine-protein kinase Sgk3 (Homo sapiens); details: at 1 µM
[8] = molecular target: 5'-AMP-activated protein kinase catalytic subunit alpha-1 (Homo sapiens) (UniProt Q13131); details: at 0.1 µM
5'-AMP-activated protein kinase catalytic subunit alpha-1 (Homo sapiens), sequence (Q13131 whole entry, looked up): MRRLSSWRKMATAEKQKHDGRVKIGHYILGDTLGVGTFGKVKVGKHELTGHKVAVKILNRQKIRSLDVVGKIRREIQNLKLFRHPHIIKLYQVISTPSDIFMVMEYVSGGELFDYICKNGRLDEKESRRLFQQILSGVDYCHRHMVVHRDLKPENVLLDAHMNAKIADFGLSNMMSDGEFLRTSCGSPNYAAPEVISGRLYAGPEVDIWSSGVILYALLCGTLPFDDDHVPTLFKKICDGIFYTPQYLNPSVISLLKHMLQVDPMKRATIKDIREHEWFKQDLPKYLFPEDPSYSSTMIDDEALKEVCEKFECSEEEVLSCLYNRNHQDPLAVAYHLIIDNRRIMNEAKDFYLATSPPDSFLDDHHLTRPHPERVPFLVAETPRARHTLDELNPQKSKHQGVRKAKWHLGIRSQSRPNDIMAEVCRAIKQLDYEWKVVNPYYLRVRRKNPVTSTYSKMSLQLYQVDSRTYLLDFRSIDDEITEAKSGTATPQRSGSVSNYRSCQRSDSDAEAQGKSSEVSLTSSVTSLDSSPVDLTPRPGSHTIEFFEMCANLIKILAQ

[9] = molecular target: 5'-AMP-activated protein kinase catalytic subunit alpha-1 (Homo sapiens) (UniProt Q13131); details: at 1 µM
[10] = molecular target: 5'-AMP-activated protein kinase catalytic subunit alpha-2 (Homo sapiens) (UniProt P54646); details: at 0.1 µM
5'-AMP-activated protein kinase catalytic subunit alpha-2 (Homo sapiens), sequence (P54646 whole entry, looked up): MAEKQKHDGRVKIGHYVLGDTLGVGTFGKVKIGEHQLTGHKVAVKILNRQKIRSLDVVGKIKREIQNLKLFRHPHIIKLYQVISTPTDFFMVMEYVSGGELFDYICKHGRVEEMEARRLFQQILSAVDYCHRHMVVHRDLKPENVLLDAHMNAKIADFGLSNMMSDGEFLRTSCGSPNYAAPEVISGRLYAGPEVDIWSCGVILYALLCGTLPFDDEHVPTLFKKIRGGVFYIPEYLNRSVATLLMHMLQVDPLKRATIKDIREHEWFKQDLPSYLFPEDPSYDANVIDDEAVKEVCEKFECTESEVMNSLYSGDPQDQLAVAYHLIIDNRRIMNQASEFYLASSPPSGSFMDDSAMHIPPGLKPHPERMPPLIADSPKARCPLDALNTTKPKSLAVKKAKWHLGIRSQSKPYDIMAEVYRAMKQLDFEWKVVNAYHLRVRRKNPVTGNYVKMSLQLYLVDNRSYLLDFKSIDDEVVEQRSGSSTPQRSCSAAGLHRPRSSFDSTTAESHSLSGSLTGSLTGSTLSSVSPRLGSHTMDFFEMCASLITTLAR

[11] = molecular target: 5'-AMP-activated protein kinase catalytic subunit alpha-2 (Homo sapiens) (UniProt P54646); details: at 1 µM
[12] = molecular target: T4, NUAK family SNF1-like kinase 1 (Homo sapiens) (UniProt O60285); details: at 0.1 µM
T4 sequence (whole entry): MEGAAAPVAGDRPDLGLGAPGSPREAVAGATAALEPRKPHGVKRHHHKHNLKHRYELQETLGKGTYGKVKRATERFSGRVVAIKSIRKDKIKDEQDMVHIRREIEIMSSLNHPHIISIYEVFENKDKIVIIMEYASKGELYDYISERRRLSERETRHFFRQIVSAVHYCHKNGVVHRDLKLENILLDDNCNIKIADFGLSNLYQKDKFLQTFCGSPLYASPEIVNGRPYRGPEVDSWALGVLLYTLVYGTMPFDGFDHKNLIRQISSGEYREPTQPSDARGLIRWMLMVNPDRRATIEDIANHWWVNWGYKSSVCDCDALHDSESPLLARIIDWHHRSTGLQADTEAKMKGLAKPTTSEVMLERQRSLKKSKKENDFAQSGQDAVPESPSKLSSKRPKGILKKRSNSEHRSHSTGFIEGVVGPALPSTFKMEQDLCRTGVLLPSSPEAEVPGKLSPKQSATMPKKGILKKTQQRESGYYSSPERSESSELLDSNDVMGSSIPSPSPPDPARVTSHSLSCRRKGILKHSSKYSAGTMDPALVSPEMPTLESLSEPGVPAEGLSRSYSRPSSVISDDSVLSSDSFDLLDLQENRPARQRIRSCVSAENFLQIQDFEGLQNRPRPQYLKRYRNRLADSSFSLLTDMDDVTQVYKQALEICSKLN

[13] = molecular target: T4, NUAK family SNF1-like kinase 1 (Homo sapiens); details: at 1 µM
[14] = molecular target: T5, Serine/threonine-protein kinase BRSK1 (Homo sapiens) (UniProt Q8TDC3); details: at 0.1 µM
T5 sequence (whole entry): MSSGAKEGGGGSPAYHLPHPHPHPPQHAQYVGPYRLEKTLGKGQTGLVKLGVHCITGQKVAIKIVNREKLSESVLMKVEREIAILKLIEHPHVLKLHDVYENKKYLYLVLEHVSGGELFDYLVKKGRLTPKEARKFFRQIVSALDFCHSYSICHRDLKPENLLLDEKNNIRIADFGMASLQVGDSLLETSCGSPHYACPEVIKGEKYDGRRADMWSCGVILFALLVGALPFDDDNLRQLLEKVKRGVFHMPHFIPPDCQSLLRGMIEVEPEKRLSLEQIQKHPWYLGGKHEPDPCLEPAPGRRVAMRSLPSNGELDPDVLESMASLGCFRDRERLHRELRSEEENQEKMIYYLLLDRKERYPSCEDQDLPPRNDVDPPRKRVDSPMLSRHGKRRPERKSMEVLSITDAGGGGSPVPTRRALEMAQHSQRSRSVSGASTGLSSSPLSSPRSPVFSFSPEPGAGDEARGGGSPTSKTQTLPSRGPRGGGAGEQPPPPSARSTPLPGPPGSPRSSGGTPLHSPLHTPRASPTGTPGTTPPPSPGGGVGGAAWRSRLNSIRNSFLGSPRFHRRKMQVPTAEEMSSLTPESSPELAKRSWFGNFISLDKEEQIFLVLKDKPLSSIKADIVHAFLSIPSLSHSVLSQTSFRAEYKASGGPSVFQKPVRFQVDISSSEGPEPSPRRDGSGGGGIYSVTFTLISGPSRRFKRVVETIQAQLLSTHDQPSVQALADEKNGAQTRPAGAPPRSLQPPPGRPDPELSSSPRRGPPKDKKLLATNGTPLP

[15] = molecular target: T5, Serine/threonine-protein kinase BRSK1 (Homo sapiens); details: at 1 µM
[16] = molecular target: T6, Serine/threonine-protein kinase BRSK2 (Homo sapiens) (UniProt Q8IWQ3); details: at 0.1 µM
T6 sequence (whole entry): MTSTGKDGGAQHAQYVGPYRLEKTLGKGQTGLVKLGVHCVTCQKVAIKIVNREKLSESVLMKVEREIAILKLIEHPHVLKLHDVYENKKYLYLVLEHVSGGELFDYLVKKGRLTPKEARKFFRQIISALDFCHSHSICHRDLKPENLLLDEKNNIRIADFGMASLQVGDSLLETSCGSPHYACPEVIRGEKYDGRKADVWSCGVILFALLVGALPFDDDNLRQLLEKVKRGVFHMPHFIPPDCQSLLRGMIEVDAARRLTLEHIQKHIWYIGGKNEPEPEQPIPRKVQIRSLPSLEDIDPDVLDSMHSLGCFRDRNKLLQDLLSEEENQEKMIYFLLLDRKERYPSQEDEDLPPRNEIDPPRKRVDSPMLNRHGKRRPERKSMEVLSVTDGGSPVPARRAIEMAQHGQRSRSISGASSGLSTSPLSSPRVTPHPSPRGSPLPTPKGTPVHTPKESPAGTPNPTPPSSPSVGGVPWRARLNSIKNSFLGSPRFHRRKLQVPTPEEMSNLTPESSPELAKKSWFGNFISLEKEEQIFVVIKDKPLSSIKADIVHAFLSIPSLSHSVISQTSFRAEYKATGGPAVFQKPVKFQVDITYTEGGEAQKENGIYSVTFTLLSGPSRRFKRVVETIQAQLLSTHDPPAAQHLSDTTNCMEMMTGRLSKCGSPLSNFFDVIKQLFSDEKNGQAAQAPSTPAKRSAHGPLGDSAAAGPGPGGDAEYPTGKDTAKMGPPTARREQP

[17] = molecular target: T6, Serine/threonine-protein kinase BRSK2 (Homo sapiens); details: at 1 µM
[18] = molecular target: Calcium/calmodulin-dependent protein kinase type 1D (Homo sapiens) (UniProt Q8IU85); details: at 0.1 µM
Calcium/calmodulin-dependent protein kinase type 1D (Homo sapiens), sequence (Q8IU85 whole entry, looked up): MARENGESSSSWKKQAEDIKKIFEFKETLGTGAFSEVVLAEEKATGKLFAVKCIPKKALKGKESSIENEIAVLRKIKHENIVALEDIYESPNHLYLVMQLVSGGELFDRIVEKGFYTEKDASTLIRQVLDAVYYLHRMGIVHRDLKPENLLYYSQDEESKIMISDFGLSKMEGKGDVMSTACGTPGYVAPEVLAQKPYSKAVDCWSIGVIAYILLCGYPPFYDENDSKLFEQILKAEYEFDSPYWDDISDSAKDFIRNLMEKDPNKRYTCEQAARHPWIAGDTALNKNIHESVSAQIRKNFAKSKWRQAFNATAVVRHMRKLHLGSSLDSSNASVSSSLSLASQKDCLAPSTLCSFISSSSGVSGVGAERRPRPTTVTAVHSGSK

[19] = molecular target: Calcium/calmodulin-dependent protein kinase type 1D (Homo sapiens) (UniProt Q8IU85); details: at 1 µM
[20] = molecular target: Calcium/calmodulin-dependent protein kinase type II subunit alpha (Homo sapiens) (UniProt Q9UQM7); details: at 0.1 µM;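 further: reported values are averages (mean inhibition of CAMK2A)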
Calcium/calmodulin-dependent protein kinase type II subunit alpha (Homo sapiens), sequence (Q9UQM7 whole entry): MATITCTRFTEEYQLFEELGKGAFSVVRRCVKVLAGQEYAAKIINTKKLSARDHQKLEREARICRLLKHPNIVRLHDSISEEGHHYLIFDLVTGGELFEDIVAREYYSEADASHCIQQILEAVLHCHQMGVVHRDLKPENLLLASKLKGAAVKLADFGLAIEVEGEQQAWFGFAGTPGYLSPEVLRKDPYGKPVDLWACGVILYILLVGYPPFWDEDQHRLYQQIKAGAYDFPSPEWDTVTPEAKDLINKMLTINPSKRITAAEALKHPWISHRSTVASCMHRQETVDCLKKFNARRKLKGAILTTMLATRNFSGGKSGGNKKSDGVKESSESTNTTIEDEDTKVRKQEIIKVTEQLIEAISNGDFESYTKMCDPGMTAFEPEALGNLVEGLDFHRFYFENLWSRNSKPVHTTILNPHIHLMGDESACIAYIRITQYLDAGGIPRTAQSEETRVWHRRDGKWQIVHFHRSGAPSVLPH

Ribosomal protein S6 kinase alpha-6 (Homo sapiens), sequence (Q9UK32 whole entry): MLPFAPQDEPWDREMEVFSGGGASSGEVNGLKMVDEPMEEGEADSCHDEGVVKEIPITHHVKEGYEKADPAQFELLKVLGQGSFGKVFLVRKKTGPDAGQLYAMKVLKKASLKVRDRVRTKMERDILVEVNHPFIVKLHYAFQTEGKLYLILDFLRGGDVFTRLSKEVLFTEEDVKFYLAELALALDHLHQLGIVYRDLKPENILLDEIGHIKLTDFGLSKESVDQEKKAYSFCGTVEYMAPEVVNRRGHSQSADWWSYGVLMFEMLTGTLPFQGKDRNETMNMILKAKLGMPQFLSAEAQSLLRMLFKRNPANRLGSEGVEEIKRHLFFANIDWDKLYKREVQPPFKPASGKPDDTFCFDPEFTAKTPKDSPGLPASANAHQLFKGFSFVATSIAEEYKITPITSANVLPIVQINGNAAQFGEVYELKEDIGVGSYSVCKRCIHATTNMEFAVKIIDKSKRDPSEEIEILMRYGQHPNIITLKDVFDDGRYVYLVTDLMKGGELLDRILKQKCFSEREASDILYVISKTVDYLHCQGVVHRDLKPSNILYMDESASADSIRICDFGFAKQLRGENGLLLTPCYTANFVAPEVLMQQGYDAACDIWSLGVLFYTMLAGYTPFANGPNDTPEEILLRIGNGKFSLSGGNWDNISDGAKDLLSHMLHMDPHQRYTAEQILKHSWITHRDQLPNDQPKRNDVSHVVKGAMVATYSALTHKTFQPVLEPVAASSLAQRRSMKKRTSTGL

Structure (SMILES)	inhibition [1]	inhibition [2]	inhibition [3]	inhibition [4]	inhibition [5]	inhibition [6]	inhibition [7]	inhibition [8]	inhibition [9]	inhibition [10]	inhibition [11]	inhibition [12]	inhibition [13]	inhibition [14]	inhibition [15]	inhibition [16]	inhibition [17]	inhibition [18]	inhibition [19]	inhibition [20]
COc1cc2c(cc1Nc1nc(N3CCc4ccccc43)c3cc[nH]c3n1)N(C(=O)CN(C)C)CC2	0.95%	0.53%	1.07%	-0.51%	2.34%	1.69%	-0.59%	2.03%	0.36%	-1.68%	3.8%	4.37%	-4.13%	2.17%	0.61%	0.98%	1.3%	0.34%	2.58%	3.95%
CS(=O)(=O)CCNCc1ccc(-c2ccc3ncnc(Nc4ccc(OCc5ccccc5)c(Cl)c4)c3c2)o1	0.49%	0.96%	1.58%	2.63%	0.46%	-0.5%	1.84%	-1.82%	-0.45%	3.82%	0.49%	0.49%	1.58%	0.43%	-0.39%	0.27%	2.32%	-0.75%	1.29%	-1.33%
Nc1nc(-c2ccc3c(c2)C(=Cc2cc(Br)c(O)c(Br)c2)C(=O)N3)cs1	2.87%	0.99%	0.56%	0.38%	2.1%	-0.67%	-0.04%	-0.3%	6.79%	3.28%	1.63%	3.02%	5.77%	1.06%	6.62%	0.58%	8.7%	0.31%	9%	-5.57%
CCn1c(-c2nonc2N)nc2cncc(C(=O)N3CCNCC3)c21	2.55%	1.92%	4.77%	3.56%	4.56%	5.25%	6.39%	3.24%	4.88%	8.15%	3.25%	-0.04%	2.51%	2.38%	-2.27%	-0.27%	2.15%	0.79%	2.87%	4.62%
COc1ccc(-c2coc3ncnc(N)c23)cc1	2.17%	2.68%	1.67%	-1.21%	-0.41%	2.69%	2.97%	2.92%	3.4%	4.54%	5.94%	3.47%	1.24%	3.33%	4.41%	2.46%	4.44%	1.1%	2.41%	3.92%
CC(=O)Nc1cccc(C#Cc2cncnc2Nc2ccc(OCc3cccc(F)c3)c(Cl)c2)n1	-0.14%	1.53%	5.43%	1.09%	-1%	2.07%	4.12%	-0.86%	3.32%	-1.09%	-0.66%	2.57%	1.97%	-1.43%	5.34%	1.19%	5.79%	0.41%	0.25%	0.69%
CS(=O)(=O)CCN(CC#N)Cc1ccc(-c2ccc3ncnc(Nc4ccc(OCc5cccc(F)c5)c(Cl)c4)c3c2)o1	-0.88%	3.63%	0.86%	1.72%	-1.45%	0.78%	3.35%	3.45%	0.16%	3.89%	-0.61%	0.1%	1.9%	0.56%	-2.91%	0.28%	0.65%	-1.29%	-1.27%	-0.98%
COc1ccc(-c2nn3ncccc3c2-c2ccnc(Nc3ccc(Cl)c(C(F)(F)F)c3)n2)cc1	0.85%	1.68%	4.61%	-2.66%	0.76%	2.3%	2.89%	2.31%	2.56%	0.17%	-8.45%	-1.07%	-2.34%	1.4%	1.98%	2.7%	4.49%	-0.51%	-1.4%	1.97%
COC(=O)Nc1nc2cc(Oc3ccc(NC(=O)Nc4cccc(C(=O)O)c4)cc3)ccc2[nH]1	1.45%	1.3%	1.96%	1.67%	1.89%	-2.29%	2.6%	1.04%	4.37%	-4.37%	2.8%	6.73%	8%	-1.07%	2.91%	2.19%	9.32%	0.59%	-1.87%	1.77%
COc1ccccc1Nc1ncc(-c2ccccc2)o1	0.95%	2.95%	4.31%	5.64%	0.66%	4.99%	3.37%	1.74%	3.31%	3.16%	4.09%	-0.18%	-4.21%	-0.58%	3.87%	2.96%	4.49%	-0.11%	-0.14%	3.16%
O=C(Nc1n[nH]c2nc(-c3ccco3)c(Br)cc12)C1CC1	2.56%	3.35%	3.09%	0.84%	-4.73%	2.77%	3.45%	3.65%	3.4%	1.15%	5.5%	-2.45%	4.11%	3%	12.9%	3.32%	11.5%	0.93%	1.36%	4.38%
COc1ccc2cc(-c3c(-c4ccncc4)nc(-c4ccc([S+](C)[O-])cc4)n3C)ccc2c1 (stereo not given)	1.25%	1.97%	0.68%	2.93%	-0.04%	2.63%	4.38%	3.11%	1.29%	1.9%	3.34%	1.01%	2.13%	1.67%	3.16%	1.67%	0.66%	-0.09%	0.68%	3.34%
